From PubChem BioAssay (Tox21)
Inconclusive results are not listed. Entries that show only a call come without a potency. Unmarked numbers belong to inactive results. The source made the active and inactive calls. Calls come from the whole dose curve; as a rule, active = well fitted inhibition curve with a large enough effect in the repeat runs; inconclusive = weak or mixed curves; inactive = flat fitted curve, though single readings scatter.

biological target: Luciferin 4-monooxygenase (Photinus pyralis) (UniProt P08659); assay: qHTS assay to identify small molecule inhibitors of firefly luciferase (AID 1224835); note: nearly all actives have a fitted effect of over 25% in size; conditions: purified P. pyralis luciferase, luminescence inhibition; series mostly up to 115 µM
Excerpt: U.S. Tox21 Program National Center for Advancing Translational Sciences [NCATS] NIH Chemical Genomics Center [NCGC] U.S. Environmental Protection Agency [EPA] National Institutes of Environmental Health Sciences [NIEHS] National Toxicology Program [NTP] U.S. Food and Drug Administration [FDA] Tox21 Assay Overview: Firefly (Photinus pyralis) luciferase is one of the most commonly used transcriptional reporters. Firefly luciferase reporter-gene assays are generally considered one of the most sensitive assay types (Wood, 1995; Wood, 1998). However, it was initially observed, in 1991, by Thompson et al., that compounds that resemble the substrates of firefly luciferase (FLuc) can act as competitive inhibitors of the enzyme, and that these compounds, upon interaction with luciferase in the cell, can actually stabilize the protein and increase its half-life. Previous profiling work by other groups to determine the prevalence of compounds that affect FLuc enzymatic activity (PubChem AID 411) identified that ~3% of the MLSMR library (then at ~72K) inhibited FLuc. […] Thus the Tox21 10K library is profiled for activity against FLuc using a biochemical assay of purified FLuc and KM concentrations of FLuc substrates (D-luciferin and ATP).
These assay plates were then treated with 23nL of compound or DMSO using a Kalypsys pin tool, which allows for delivery of a 6-point interplate titration of each compound to the assay plate (quantitative HTS.) 1 uL of firefly luciferase mix (containing 50 mM Tris acetate, pH 7.6, 0.04 uM P. pyralis luciferase, 0.01% Tween, 0.05% BSA and dH2O) was then delivered by FRD to each well. Luciferase activity was then measured using a ViewLux CCD imager.

Luciferin 4-monooxygenase (Photinus pyralis), sequence (P08659 whole entry, looked up): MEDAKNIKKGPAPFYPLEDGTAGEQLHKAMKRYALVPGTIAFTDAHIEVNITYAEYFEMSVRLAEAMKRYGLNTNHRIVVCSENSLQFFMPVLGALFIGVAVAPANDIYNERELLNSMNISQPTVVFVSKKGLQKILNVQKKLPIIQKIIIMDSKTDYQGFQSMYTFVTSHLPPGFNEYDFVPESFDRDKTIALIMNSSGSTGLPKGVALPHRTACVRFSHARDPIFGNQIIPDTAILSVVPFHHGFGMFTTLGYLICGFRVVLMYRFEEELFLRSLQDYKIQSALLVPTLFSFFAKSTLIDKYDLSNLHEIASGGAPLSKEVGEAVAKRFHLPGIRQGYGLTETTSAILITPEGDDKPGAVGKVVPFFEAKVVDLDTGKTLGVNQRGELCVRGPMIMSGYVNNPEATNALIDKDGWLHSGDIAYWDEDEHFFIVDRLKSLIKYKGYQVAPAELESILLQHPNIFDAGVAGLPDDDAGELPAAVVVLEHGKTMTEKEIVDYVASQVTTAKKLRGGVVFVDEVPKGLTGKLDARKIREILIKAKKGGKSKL

SMILES | Potency | activity change, negative = inhibition
C=CC(C)=CCC=C(C)C | inactive | 
COC(OC)(C(=O)c1ccccc1)c1ccccc1 | inactive | 
NCC1CCCC(CN)C1 (stereo not given) | inactive | 
OC/C(Br)=C(\Br)CO | inactive | 
C/C=C/C=C/CCCCCCCO | inactive | 
C=CCCCCCCCCCCCCCCCC |  | 0.644% [at 10.5 µM]
CCCOCCOCCO | inactive | 
CC(C)C(=O)O | inactive | 
O=C(/C=C/c1ccccc1)OCCCc1ccccc1 | 17.8 µM (active) | 
CC(=O)N(c1onc(C)c1C)S(=O)(=O)c1ccc(N)cc1 | inactive | 
Cn1c(=O)c2c(ncn2CC(=O)O)n(C)c1=O | inactive | 
O=Cc1c(Cl)cccc1Cl | inactive | 
CC(C)=CC=O | inactive | 
NC(=O)Nc1ccc(Cl)cc1 | inactive | 
CCCOC(=O)c1ccc(C(=O)OCCC)nc1 | 35.6 µM (active) | 
CC(C)(O)c1ccccc1CC[C@@H](SCC1(CC(=O)O)CC1)c1cccc(/C=C/c2ccc3ccc(Cl)cc3n2)c1 | inactive | 
C=C(C)C(=O)OCCOC(=O)CC(C)=O | inactive | 
CCN(Cc1cccc(S(=O)(=O)O)c1)c1ccc(C(=C2C=CC(=[N+](CC)Cc3cccc(S(=O)(=O)[O-])c3)C=C2)c2ccccc2)cc1 | 22.3 µM (active) | 
C=CCOC(=O)/C=C\C(=O)OCC=C | inactive | 
CCCCCC=CCC=CCCCCCCCC(=O)OCC | inactive | 

SMILES | Potency | activity change, negative = inhibition
CCCCC/C(=C\c1ccccc1)CO | inactive | 
CC(N)CN (stereo not given) | inactive | 
O=C(O)C(Cc1cc(I)c(O)c(I)c1)c1ccccc1 (stereo not given) | inactive | 
CSc1ccc(Oc2ccc(S(N)(=O)=O)cc2CN(C)C)cc1C | inactive | 
Brc1cc(-c2ccc(Br)c(Br)c2Br)cc(Br)c1Br | inactive | 
CN1C(=O)CC(C)(c2ccccc2)C1=O (stereo not given) | inactive | 
CC(=O)CC(c1ccc([N+](=O)[O-])cc1)c1c(O)c2ccccc2oc1=O (stereo not given) | inactive | 
CCCCCCCCCCCC[N+](C)(C)CC(=O)[O-] | inactive | 
CCCCCCOC(=O)CCCCCCCC(=O)OCCCCCC | inactive | 
Cc1occc1C(=O)Nc1ccc(C(=O)N2CCC(F)(F)/C(=C\C(=O)N3CCC(N4CCCCC4)CC3)c3ccccc32)cc1 | inactive | 
Fc1ccccc1[C@@H](F)COC1CCC(Nc2ncnc3[nH]ncc23)CC1 (stereo not given in full) | inactive | 
CCC(C)(O)CCC=C(C)C (stereo not given) | inactive | 
OCCSc1ccccc1 | inactive | 
CC1CC(=O)NN=C1c1ccc(NCC(C)(C)NCC(O)COc2cc(Cl)ccc2C#N)cc1 (stereo not given) | inactive | 
CC1CN(c2cc3c(cc2F)c(=O)c(C(=O)O)cn3-c2ccc(F)cc2F)CCN1 (stereo not given) |  | 1.15% [at 10.5 µM]
O=C(CCCN1CCC(O)(c2ccc(Br)cc2)CC1)c1ccc(F)cc1 | inactive | 
CCCOC(=O)c1ccc(N)cc1 | inactive | 
Cc1oncc1C(=O)Nc1ccc(C(F)(F)F)cc1 | 39.9 µM (active) | 
O=C(OCCOCCO)c1ccccc1Nc1cccc(C(F)(F)F)c1 | inactive | 
CC(=N\O)/C(C)=N/O | inactive | 
